# Results from PubChem BioAssay AID2284421 (EPA ToxCast).
# Calls of active or inactive are those of the source. The calls were made as follows: active = hit-call score of the fitted dose curve at least 0.9, where 1 is the maximum; inactive = score below 0.9.
# Test system: Brachyury (BRA) Protein Expression, Deisenroth Lab, TBXT (gene 6862)
# Assay: CCTE_Deisenroth_DEVTOX-GLR_Meso_BRA: CCTE's DevTox GLR-Meso Assay Evaluation of Brachyury (BRA) Protein Expression, Deisenroth Lab
# Protocol: CCTE_Deisenroth_DEVTOX-GLR_Meso assay is a cell-based, multiplex-readout assay that uses RUES2-GLR, a human pluripotent cell line, with measurements taken at 48 hours after chemical dosing in a 384-well microplateCCTE_Deisenroth_DEVTOX-GLR_Meso_BRA is 1 of 4 assay components calculated from the CCTE_Deisenroth_DEVTOX-GLR_Meso assay and it measures an the percentage of cells in an mesoderm state. Using a type of inducible fluorescent protein reporter, gain-of-signal activity can be used to understand changes in gene expression with fluorescent microscopy. The percentage of BRA+ cells are determined by calculating the number of BRA+ cells divided by the cell count. To generalize the intended target to other relatable targets, this assay component is annotated to the transcription factor intended target family, where the subfamily is T-box protein.Data from the assay component CCTE_Deisenroth_DEVTOX-GLR_Meso_BRA was analyzed as 1 assay endpoint. The endpoint is the percent change in BRA+ cell population relative to the 0.2% DMSO control in the CCTE_Deisenroth_DEVTOX-GLR_Meso assay. Furthermore, this assay endpoint can be referred to as a primary readout, because this assay has produced multiple assay endpoints where this one serves as a measure of mesoderm differentiation.
# All assay protocols are aligned to the DevTox GLR-Endo assay workflow. Cells are seeded into 384-well microplates for 24 hours prior to initiating differentiation in defined media for a total duration of 48 hours. A total of two chemical exposures are administered in 24-hour intervals during the 48-hour differentiation period. At the assay termination point, cells are fixed and stained with a fluorescent dye demarcating the nucleus. High-content imaging is used to acquire brightfield and fluorescent channel images across 5 fields per well. Cell identification and mean biomarker fluorescence intensities are calculated with image analysis software to determine the total cell counts for viability assessment and the biomarker expression frequency for each lineage-dependent assay. A typical experimental design tests a 10-point concentration series (1 nM - 200 uM) for 28 compounds in single technical replicate. Assay plate controls include non-differentiated pluripotent cells (baseline control), lineage-specific differentiated cells (differentiation control), and DMSO solvent exposed differentiated cells (solvent control). Experiments typically comprise a minimum of four experimental replicates (n=4).
Structure (SMILES),outcome,AC50
CN(Cc1cnc2nc(N)nc(N)c2n1)c1ccc(C(=O)N[C@@H](CCC(=O)O)C(=O)O)cc1,inactive,
O=C1CCC(N2C(=O)c3ccccc3C2=O)C(=O)N1 (stereo unspecified),inactive,
O=C1NC(=O)C(c2ccccc2)(c2ccccc2)N1,inactive,
CC(C)(c1ccc(O)cc1)c1ccc(O)cc1,inactive,
O=C1NS(=O)(=O)c2ccccc21,inactive,
O=c1[nH]cc(F)c(=O)[nH]1,inactive,
CS(=O)(=O)OCCCCOS(C)(=O)=O,inactive,
CC1(C)S[C@@H]2[C@H](NC(=O)Cc3ccccc3)C(=O)N2[C@H]1C(=O)O,inactive,
CC1=C(/C=C/C(C)=C/C=C/C(C)=C\C(=O)O)C(C)(C)CCC1,inactive,
CC(=O)Nc1ccc(O)cc1,inactive,
CC1=C(/C=C/C(C)=C/C=C/C(C)=C/C(=O)O)C(C)(C)CCC1,inactive,
CCCC(CCC)C(=O)O,inactive,
Nc1nc2ncc(CNc3ccc(C(=O)N[C@@H](CCC(=O)O)C(=O)O)cc3)nc2c(=O)[nH]1,inactive,
CC/C(=C(/CC)c1ccc(O)cc1)c1ccc(O)cc1,,19.8 µM (active)
CCN(CC)CCNC(=O)c1c(C)[nH]c(/C=C2\C(=O)Nc3ccc(F)cc32)c1C,inactive,
Nc1cccc2c1C(=O)N(C1CCC(=O)NC1=O)C2=O (stereo unspecified),inactive,
